From PubChem BioAssay (NCI)
About 79,000 compounds went through this panel and 15% of them were active in at least one assay; those are over-represented in the sample as a whole. Active and inactive are the calls of the source. No stated cut-off is given here; in the data, active means growth inhibition above about 70%; inactive means the rest.

Experiments:
[1] = NCI Yeast Anticancer Drug Screen. Data for the rad50 strain (AID 155);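 further: 0% = growth of vehicle-only cultures of the same strain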; conditions: S. cerevisiae rad50 strain growth inhibition, hits give high values
Method in brief: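 Relative growth inhibition (compound vs vehicle) was measured in yeast with a defined repair-gene alteration.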

[2] = NCI Yeast Anticancer Drug Screen. Data for the mec2-1 strain (AID 157); conditions: S. cerevisiae mec2-1 strain, hits give high values
Method in brief: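 Each compound was tested on mec2-1 yeast, a strain altered in DNA damage repair or cell cycle control. Growth inhibition is reported relative to vehicle.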

[3] = NCI Yeast Anticancer Drug Screen. Data for the sgs1 mgt1 strain (AID 161);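 further: 0% = growth of cultures given vehicle only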; conditions: S. cerevisiae sgs1 mgt1 strain, hits give high values
Method in brief: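 Test agents were incubated with a DNA-repair-mutant yeast strain. Growth was then read and compared against vehicle-treated controls.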

[4] = NCI Yeast Anticancer Drug Screen. Data for the cln2 rad14 strain (AID 165);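 further: 0% = growth equal to vehicle treated cultures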; conditions: S. cerevisiae cln2 rad14 strain, hits give high values
Method in brief: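 Test compounds were added to cln2 rad14 yeast cultures; inhibition of growth was then determined by comparison with vehicle treatment.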

[5] = NCI Yeast Anticancer Drug Screen. Data for the bub3 strain (AID 167); conditions: S. cerevisiae bub3 mutant strain, hits give high values
Method in brief: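 Screening used yeast with an engineered genetic alteration affecting cell cycle control. Compound-exposed cultures were compared with vehicle cultures, and reduced growth was taken as inhibition.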

[6] = NCI Yeast Anticancer Drug Screen. Data for the mlh1 rad18 strain (AID 175); conditions: S. cerevisiae mlh1 rad18 strain growth inhibition, hits give high values
Method in brief: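 Inhibition values reflect reduced growth of mutant yeast versus vehicle-treated controls following compound exposure; the mutations affect DNA damage repair.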

[7] = at 5.0 µM (retest, dose inferred, filed as 0.5)
[8] = at 50.0 µM (retest, dose inferred, filed as 5.0)

Measured: growth inhibition

COC(=O)c1n[nH]c(C)c1N=NN1CCC(C(N)=O)CC1
inactive: [1]; [7] 30% | [2]; [7] -8% | [3]; [7] -13% | [4]; [7] -1% | [5]; [7] -5% | [6]; [7] 36%
active: [1]; [8] 98% | [1]; at 50.0 µM 98.3% | [2]; [8] 99% | [2]; at 50.0 µM 99.2% | [3]; [8] 99% | [3]; at 50.0 µM 98.8% | [4]; [8] 99% | [4]; at 50.0 µM 97.8% | [5]; [8] 98% | [5]; at 50.0 µM 98.2% | [6]; [8] 99% | [6]; at 50.0 µM 99.2%

CCCCN(CCCC)Cc1cc(Nc2c3ccc(Cl)cc3nc3ccc(OC)cc23)ccc1O
inactive: [1]; [7] 4% | [2]; [7] 10% | [2]; [8] 56% | [3]; [7] -19% | [4]; [7] -4% | [4]; [8] 23% | [5]; [7] -3% | [5]; [8] 36% | [5]; at 50.0 µM 58.4% | [6]; [7] 7%
active: [1]; [8] 91% | [1]; at 50.0 µM 79.2% | [2]; at 50.0 µM 86.7% | [3]; [8] 95% | [3]; at 50.0 µM 75.4% | [4]; at 50.0 µM 89.5% | [6]; [8] 79% | [6]; at 50.0 µM 98.1%

Clc1ccccc1CN1COc2c(ccc3cccnc23)C1
active: [6]; [8] 72%
inactive: [1]; [7] 9% | [1]; [8] 21% | [1]; at 50.0 µM 69% | [2]; [7] 12% | [2]; [8] 16% | [2]; at 50.0 µM 32.9% | [3]; [7] 7% | [3]; [8] 51% | [3]; at 50.0 µM 55.5% | [4]; [7] 0% | [4]; [8] 44% | [4]; at 50.0 µM 13.3% | [5]; [7] 7% | [5]; [8] 31% | [5]; at 50.0 µM 26.1% | [6]; [7] 19% | [6]; at 50.0 µM 41.6%

COc1ccc(/C=C(\C#N)c2ccccc2)cc1OC
inactive: [1]; [7] 0% | [1]; [8] 55% | [2]; [7] -18% | [2]; [8] 29% | [3]; [7] 1% | [3]; [8] 53% | [4]; [7] 30% | [4]; [8] 34% | [4]; at 50.0 µM 54.5% | [5]; [7] 5% | [5]; [8] 66% | [6]; [7] -6% | [6]; [8] 64%
active: [1]; at 50.0 µM 86.6% | [2]; at 50.0 µM 87.3% | [3]; at 50.0 µM 88.5% | [5]; at 50.0 µM 84.4% | [6]; at 50.0 µM 90.2%

O=C1c2ccccc2C(O)(C#Cc2ccccc2)c2cnccc21 (configuration not stated)
active: [1]; [8] 96% | [1]; at 50.0 µM 97.8% | [2]; [8] 97% | [2]; at 50.0 µM 98.5% | [3]; [8] 97% | [3]; at 50.0 µM 98.2% | [4]; [8] 96% | [4]; at 50.0 µM 97% | [5]; [8] 97% | [5]; at 50.0 µM 98.2% | [6]; [8] 96% | [6]; at 50.0 µM 97.8%
inactive: [1]; [7] -6% | [2]; [7] -5% | [3]; [7] -1% | [4]; [7] -11% | [5]; [7] -11% | [6]; [7] -5%

CCC[CH2][Sn]1([CH2]CCC)[O]C(=O)CN=Cc2c(ccc3ccccc23)[O]1
inactive: [1]; [7] 47% | [1]; [8] 47% | [3]; [7] 38% | [3]; [8] 38% | [4]; [7] 48% | [4]; [8] 48% | [5]; [7] 53% | [5]; [8] 53% | [6]; [7] 67% | [6]; [8] 67%
active: [1]; at 50.0 µM 91.2% | [2]; [7] 74% | [2]; [8] 74% | [2]; at 50.0 µM 94% | [3]; at 50.0 µM 92.9% | [4]; at 50.0 µM 92.6% | [5]; at 50.0 µM 92.6% | [6]; at 50.0 µM 91.7%

O=C1c2ccccc2C(=O)N1c1ccccc1
inactive: [1]; [7] -2% | [1]; [8] -20% | [1]; at 50.0 µM 31.4% | [2]; [7] -3% | [2]; [8] -1% | [2]; at 50.0 µM -5.9% | [3]; [7] 1% | [3]; [8] 5% | [3]; at 50.0 µM 20% | [4]; [7] 3% | [4]; [8] 7% | [4]; at 50.0 µM 42.2% | [5]; [7] 36% | [5]; [8] 15% | [5]; at 50.0 µM 2.3% | [6]; [7] -1% | [6]; [8] 2% | [6]; at 50.0 µM 16.4%

O=C(Nc1ccccc1-c1nn(C(=S)Nc2ccccc2)c(=S)n(C(=S)Nc2ccccc2)c1=O)C(F)(F)F
active: [2]; [8] 87% | [2]; at 50.0 µM 88.1% | [3]; [8] 77% | [6]; [8] 88% | [6]; at 50.0 µM 81.5%
inactive: [1]; [7] 6% | [1]; [8] 59% | [1]; at 50.0 µM 47.1% | [2]; [7] 2% | [3]; [7] 10% | [3]; at 50.0 µM 46.5% | [4]; [7] 7% | [4]; [8] 38% | [4]; at 50.0 µM 17.2% | [5]; [7] -41% | [5]; [8] 50% | [5]; at 50.0 µM 15.4% | [6]; [7] 3%

C[n+]1c(-c2cccc(OCCOCCOc3cccc(-c4c5cc(N)ccc5c5ccc(N)cc5[n+]4C)c3)c2)c2cc(N)ccc2c2ccc(N)cc21
inactive: [1]; [7] 36% | [2]; [7] 6% | [3]; [7] 25% | [4]; [7] 10% | [4]; [8] 59% | [4]; at 50.0 µM 62.9% | [5]; [7] 22% | [6]; [7] 35%
active: [1]; [8] 96% | [1]; at 50.0 µM 85.5% | [2]; [8] 95% | [2]; at 50.0 µM 82.7% | [3]; [8] 97% | [3]; at 50.0 µM 81.3% | [5]; [8] 94% | [5]; at 50.0 µM 78.8% | [6]; [8] 95% | [6]; at 50.0 µM 86.5%
